Read-outs that look alike come from different tables or passages of the source. Among all 3,300 compounds or so, about 95 (3%) showed an effect of 50% or more. The full list was thinned out, with strong results kept by preference.
Tested on: HCoV-229E
Design: species or system Huh-7; HTS, protection from HCoV-229E induced cell death, luminescent cell viability (CellCounting-Lite 2.0), inhibition rate
Settings: 24 h post infection, 1 h compound pre-incubation, 10 µM, inhibitor

Structure (SMILES)	229E Inhibition rate	229E Inhibition rate (229E Inhibition rate, 24 h)
C[C@@H]1O[C@H]2O[C@H]3[C@@H](OC[C@H](O)[C@@H]3O)OC(=O)[C@]34CCC(C)(C)C[C@H]3C3=CC[C@@H]5[C@@]6(C)C[C@H](O)[C@H](O[C@@H]7O[C@H](CO)[C@@H](O)[C@H](O)[C@H]7O[C@@H]7OC[C@H](OC(=O)C[C@](C)(O)CC(=O)O[C@@H]1[C@@H](O[C@@H]1OC[C@@H](O)[C@H](O)[C@H]1O)[C@H]2O)[C@H](O)[C@H]7O)[C@@](C)(CO)[C@@H]6CC[C@@]5(C)[C@]3(C)C[C@H]4O [Tubeimoside II]	0.9%	–
CC1(C)CCC2(CO)C(=C3C=CC4C5(C)CCC(OC6OC(COC7OC(CO)C(O)C(O)C7O)C(OC7OC(CO)C(O)C(O)C7O)C(O)C6O)CC5C(C)(CO)CC4(C)C3(C)CC2O)C1 (stereo not shown) [Clinodiside A]	8.8%	–
COC(=O)Cc1c[nH]c2ccccc12 [Methyl 2-(1H-indol-3-yl)acetate]	38.3%	–
COc1c(/C=C/C(=O)c2ccc(O)cc2)ccc(O)c1O [Licochalcone B]	25.4%	–
COc1cc(O)ccc1/C=C/C(=O)c1ccc(O)cc1 [Echinatin]	0%	–
C=C(C)[C@H](C)c1cc(/C=C/C(=O)c2ccc(O)cc2)c(OC)cc1O [Licochalcone E]	61.6%	–
CC1=C(O)C(=O)C(C)O1 (stereo not shown) [Furaneol]	17.8%	–
COc1cc2c(cc1OC)[C@@H](Cc1ccc(Oc3cc(C[C@@H]4c5cc(OC)c(OC)cc5CCN4C)ccc3O)cc1)N(C)CC2 [Dauricine]	3.6%	–
O=C(/C=C/c1ccc(O)c(O)c1)OC[C@@H](O)CO[C@@H]1O[C@H](CO)[C@@H](O)[C@H](O)[C@H]1O [Regaloside C]	52.3%	–
O=C(/C=C/c1ccc(O)c(O)c1)OC[C@H]1O[C@@H](OCCc2ccc(O)c(O)c2)[C@H](O)[C@@H](O)[C@@H]1O [Calceolarioside B]	10.8%	–
O=C(/C=C/c1ccc(O)c(O)c1)c1ccc(O[C@@H]2O[C@H](CO)[C@@H](O)[C@H](O)[C@H]2O)c(O)c1O [Marein]	17.9%	–
Cc1cn([C@@H]2O[C@H](CO)[C@@H](O)[C@H]2O)c(=O)[nH]c1=O [5-Methyluridine]	14.9%	–
CC(C)c1cc2c(c(O)c1O)[C@@]13CCCC(C)(C)[C@@H]1[C@H](OC3=O)[C@H]2O [Rosmanol]	0%	–
CC1NC(=O)CNC1=O (stereo not shown) [Cyclo(Ala-Gly)]	39.9%	–
CCCCCCCCCCCCCCCCC(C(=O)O)C(O)(CC(=O)O)C(=O)O (stereo not shown) [Agaric acid]	18.4%	–
CC(C)(O)[C@H]1CC[C@@](C)([C@H]2[C@@H](O)C[C@@]3(C)[C@@H]4C[C@H](O)[C@H]5C(C)(C)[C@@H](O)CC[C@@]56C[C@@]46CC[C@]23C)O1 [Cyclogalegenin]	12.6%	–

Structure (SMILES)	229E Inhibition rate	229E Inhibition rate (229E Inhibition rate, 24 h)
CN[C@@H](C)[C@H]1[C@H](O)C[C@@]2(C)[C@@H]3CC[C@H]4C(C)(C)[C@@H](NC)CC[C@@]45C[C@@]35CC[C@]12C [Cyclovirobuxine D]	55.2%	–
CC(C)(O)[C@@H]1CC[C@](C)([C@H]2[C@@H](O)C[C@@]3(C)[C@@H]4C[C@H](O)[C@H]5C(C)(C)[C@@H](O)CC[C@@]56C[C@@]46CC[C@]23C)O1 [Cycloastragenol]	8.6%	–
CC(O)CC(=O)O (stereo not shown) [3-Hydroxybutyric acid]	11.2%	–
COc1cc2c(c(OC)c1OC)-c1c(cc3c(c1OC)OCO3)C[C@H](C)[C@H](C)C2 [Gomisin N]	–	42.9%
COc1c2c(cc3c1-c1c(cc4c(c1OC)OCO4)C[C@H](C)[C@H](C)C3)OCO2 [Schisandrin C]	52.7%	–
COc1cc2c(c(OC)c1OC)-c1c(cc3c(c1O)OCO3)C[C@H](C)[C@@H](C)C2 [Gomisin M2]	19.3%	–
C/C=C(/C)C(=O)O[C@H]1c2cc(OC)c(OC)c(OC)c2-c2c(cc3c(c2OC)OCO3)C[C@H](C)[C@]1(C)O [Schisantherin B]	54.7%	–
C/C=C(/C)C(=O)O[C@H]1c2cc(OC)c(OC)c(OC)c2-c2c(cc(OC)c(OC)c2OC)C[C@H](C)[C@]1(C)O [Angeloylgomisin Q]	42.2%	–
COc1cc2c(cc1OC)-c1c(OC)c(OC)cc3c1[C@H](C2)N(C)CC3 [Glaucine]	14.2%	–
COc1cc2c(c(OC)c1OC)-c1c(cc3c(c1OC)OCO3)C[C@H](C)[C@@](C)(O)C2 [Schisandrol B]	7.8%	–
C/C=C(\C)C(=O)O[C@@H]1c2cc(OC)c(OC)c(OC)c2-c2c(cc3c(c2OC)OCO3)C[C@H](C)[C@@]1(C)O [Tigloylgomisin P]	40.2%	–
COc1cc2c(c(OC)c1OC)-c1c(cc(OC)c(OC)c1OC)C[C@H](C)[C@H](C)C2 [Schisandrin A]	35.1%	–
CN1CCc2cc3c(c4c2C1Cc1ccccc1-4)OCO3 (stereo not shown) [Roemerine]	25.9%	–
COc1ccc2c(c1OC)CC1c3c(cc4c(c3-2)OCO4)CCN1C (stereo not shown) [Crebanine]	62.7%	–
COc1cc2c(c(OC)c1OC)-c1c(cc3c(c1OC)OCO3)C[C@H](C)[C@H](C)C2 [Schisandrin B]	–	56.2%

From publication PMC12431657, “Discovery and mechanistic insights of dibenzoylmethane as a broad spectrum inhibitor of coronavirus” (PLOS Pathogens, 2025)
